Assay outcomes deposited in PubChem BioAssay by National Center for Advancing Translational Sciences (NCATS).
A selection: hits, their analogues and other compounds. The true share with any hit is near 6.2%.
RORg inh = inhibitors of mouse ROR gamma transcriptional activity | hit rate 5.4% among 310,000 | AID 2551 | P51450 | Drosophila S2 Gal4-RORgamma UAS-luciferase reporter, 20 h | Potency, µM (top dose mostly 53.6 µM), inactives show top-dose activity change, negative = inhibition, usual class: inhibitors; note: nearly all actives have a fitted effect of over 60% in size
Target sequence (P51450 whole entry, looked up, the tested form may be a part): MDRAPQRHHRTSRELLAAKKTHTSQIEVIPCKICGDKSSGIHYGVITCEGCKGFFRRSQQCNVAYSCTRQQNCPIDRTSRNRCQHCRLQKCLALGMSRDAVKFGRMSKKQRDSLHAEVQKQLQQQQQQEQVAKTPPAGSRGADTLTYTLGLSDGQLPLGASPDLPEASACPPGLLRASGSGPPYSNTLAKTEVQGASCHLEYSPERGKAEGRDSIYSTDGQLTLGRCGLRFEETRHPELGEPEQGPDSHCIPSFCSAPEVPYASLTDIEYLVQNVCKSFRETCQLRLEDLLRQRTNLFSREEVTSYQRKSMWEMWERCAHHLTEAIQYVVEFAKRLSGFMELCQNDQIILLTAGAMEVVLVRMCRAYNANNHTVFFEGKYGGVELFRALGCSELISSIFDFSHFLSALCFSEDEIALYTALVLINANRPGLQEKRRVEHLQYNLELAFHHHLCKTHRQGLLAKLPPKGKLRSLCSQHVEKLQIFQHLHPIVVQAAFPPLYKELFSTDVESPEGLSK
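Schneider cells (Drosophila), stable Gal4 DBD–ROR gamma + UAS-luc; 1 hr cmpd preincubation; Cu2+ induction 700 uM final; 20 hr ambient; luminescence.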
Luc counter = Kinase-Glo luciferase inhibition (counter-screen); Q27757; Kinase-Glo luciferase, ATP luminescence, 8 min; Potency, µM (titrated, usually from 38.3 µM), inactives show top-dose activity change, negative = inhibition, hits mostly inhibitors; hit rate 0.28% among 200,000; note: nearly all actives have a fitted effect of over 60% in size
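Inhibition of Kinase-Glo luciferase light generation was assessed at 10 uM ATP in pH 7.2 imidazole buffer, with luminescence measured after eight minutes at ambient temperature.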
VP16 counter = counter-screen for ROR gamma inhibitors: Gal4-VP16 reporter. Drosophila S2 Gal4-VP16 UAS-luciferase, luminescence, 20 h. Potency, µM (highest dose often 53.6 µM), inactives show at the top dose activity, negative = inhibition, actives largely listed as inhibitors. hit rate 3.5% among 310,000. AID 2546;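 note: Gal4-VP16 expression switched on by copper sulfate through the metallothionein promoter; nearly all actives have a fitted effect of over 50% in size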
* = called active by the depositor; ? = inconclusive; nt = not tested or not shown; [ ] = another dose, or the depositor's remark. Calls come from the whole dose curve; as a rule, active = well fitted curve in the direction sought with a large enough effect; inconclusive = small, poorly fitted or top-dose-only effect, or another doubt; inactive = no such curve, though single readings can be large; an effect the other way counts as inactive or inconclusive. % is set by controls: 0 for no effect and ±100 for the full control effect; potency is the fitted concentration of half-maximal effect.

SMILES	RORg inh	Luc counter	VP16 counter
CC(C)C(=O)NC(=S)Nc1ccccc1N1CCN(C(=O)c2ccccc2)CC1	-20.6%	-1.4%	-8.3%
CC(C)c1ccc2occ(-c3nn[nH]n3)c(=O)c2c1	3.2%	-2.0%	3.0%
COc1ccccc1/C=N/NC(=O)CSc1cc(C)nc2ccccc12	11.2µM*	-3.5%	-14.1%
O=C(NO)c1ccc(C(=O)N(C2CCCCC2)C2CCCCC2)cc1	-20.2%	-1.3%	1.9%
COc1ccc(NC(=O)Cc2ccccc2)cn1	22.9%	-0.7%	4.3%
C=CCn1c(SCN2C(=O)c3ccccc3C2=O)nc2ccc(Cl)cc2c1=O	8.91µM*	1.7%	7.94µM*
CCOC(=O)C1(Cc2ccccc2)CCCN(Cc2ccc(OCC)c(CO)c2)C1 (configuration not stated)	10.0%	-1.7%	-5.2%
CSc1n[nH]c(NCc2cccs2)n1	20.1%	-0.7%	2.5%
CCC1CC(/C(C)=N/NC(N)=O)OC1=O (configuration not stated)	-21.3%	0.8%	5.3%
Nc1c(N=Nc2ccccc2F)c(=O)[nH]n1-c1ccccc1	-9.5%	-21.0%	-4.5%
N#CSCC(=O)c1cccc2ccccc12	11.2µM*	0.0%	?
Cc1cc(CC(C)CC(C)(C)C)n(O)c(=O)c1 (configuration not stated)	1.12µM*	nt	3.16µM*
CCCCCCCCCCC(=O)NNC(=O)c1c(O)c2ccccc2n(CC)c1=O	2.1%	-1.2%	-6.6%
CCOC(=O)N1CCC(=NNC(=O)c2cc3ccccc3cc2O)CC1	12.6µM*	-2.5%	?
Cc1ccc(CNC(=O)CNS(=O)(=O)c2cccc3nsnc23)cc1	-0.4%	-1.2%	-4.4%
Cc1nc(SC2CC(=O)N(c3ccccc3)C2=O)nc2c1CCCC2 (configuration not stated)	-11.2%	0.0%	2.3%
C=C(C)COc1ccc(-c2[nH]ncc2Oc2ccccc2OC)c(O)c1	11.2µM*	-1.5%	?
Cc1ccc(-n2c(C)cc(/C=N/NC(=O)CC3(C)OCCO3)c2C)cc1	-22.4%	0.2%	?
CC(C)(C)c1ccc(C(=O)Nc2nnc(C3=COCCO3)o2)cc1	0.178µM*	nt	?
Cc1noc(C)c1CSc1nnc(-c2ccncc2)n1-c1ccc(Cl)c(Cl)c1	23.3%	-1.6%	-12.2%
O=[N+]([O-])c1cccc2c(Cl)ccnc12	-8.4%	-2.3%	-0.9%
Nn1c(SCC(=O)Nc2nc3ccccc3s2)nncc1=O	31.6µM*	-2.1%	-1.9%
O=C(Nc1ccccc1)N1CCC(=S)Nc2ccccc21	-35.2%	-0.3%	-3.7%
CCc1cc(=O)oc2c(C)c(OCC(=O)N3CCCc4ccccc43)ccc12	11.2µM*	-5.6%	?
O=C(/C=C/c1ccc(Cl)cc1)Nc1ccc(CN2CCOCC2)cc1	45.0%	0.5%	-13.2%
SMILES	RORg inh	Luc counter	VP16 counter
Cc1ccc(C)c(Cn2nnc3c(=O)[nH]c(C4CCCN(S(=O)(=O)Cc5ccccc5)C4)nc32)c1 (configuration not stated)	8.7%	nt	-5.1%
Fc1ccccc1NC(=S)N1CCN(C/C=C/c2ccccc2)CC1	?	-3.0%	?
COc1ccc(/C=N/NC(=O)c2cccc(NC(=O)c3ccccc3Cl)c2)c(OC)c1	15.3%	0.5%	-12.5%
Cc1ccc(NC(=S)c2ccncc2)cc1	-10.8%	nt	-12.5%
COc1ccc2c(c1)CCC1C2CC[C@@]2(C)C1CC[C@@H]2NCCCCCCN1C(=O)C=CC1=O (some centres not stated)	nt	-9.1%	nt
COCCN1CSC(=S)N(Cc2ccco2)C1	?	-3.8%	-15.5%
Nc1ccc(Oc2ccc([N+](=O)[O-])cc2[N+](=O)[O-])cc1	8.91µM*	2.4%	2.8%
COc1ccc(OC)c(NC(=S)N(CCc2c(C)[nH]c3ccc(C)cc23)Cc2cccs2)c1	10µM*	0.1%	17.2%
CN(C)c1ccc(NC(=S)NC(=O)/C=C/c2ccc(Cl)cc2)cc1	?	1.7%	?
Oc1cc2c(cc1O)[C@@H]1c3ccc(O)c(O)c3OC[C@]1(O)C2	-29.2%	-2.8%	-7.3%
O=C1CSC(=S)N1/N=C\c1ccc(Cl)c([N+](=O)[O-])c1	nt	-1.9%[7.66 µM]	nt
Cc1cc(C)n(-c2nc3ccccc3nc2N2CCC(C)CC2)n1	?	-4.5%	?
O=C(CSc1nc2ccccc2s1)NNC(=S)Nc1ccc(Cl)cc1	5.01µM*	3.0%	8.91µM*
O=C(Nc1ccc([N+](=O)[O-])cc1)c1nc[nH]c1C(=O)NC1CCCCC1	1.58µM*	-1.2%	3.55µM*
O=C(CSc1nnnn1C1CCCCC1)Nc1ccccc1F	28.0%	-5.1%	-22.9%
Cc1cc(C)c(C(=O)O)c(CC(C)(C)C(=O)O)c1	-1.8%	nt	-2.9%
Cc1onc(-c2ccccc2)c1C(=O)NC(=S)NNC(=O)c1cc(-c2ccc(F)cc2)n[nH]1	?	nt	-25.0%
Cc1cc(-c2ccc(C)c(S(=O)(=O)NCCC(C)N3CCCCCC3)c2)on1 (configuration not stated)	-15.0%	nt	0.0%
N#Cc1c(-c2ccccc2)nc(SCc2cccc(Cl)c2)[nH]c1=O	-6.3%	nt	-4.3%
Cc1cc(=O)n2[nH]c(C)c(-c3ccc(Cl)cc3)c2n1	7.08µM*	-3.3%	15.8µM*
CCC1=NN(C(=O)c2cccc(Br)c2)C(O)(c2ccc(Br)cc2)C1 (configuration not stated)	-6.9%[10 µM]	-0.5%	-14.0%
CCn1c(=O)c(C(=O)NNC(=O)Cc2ccccc2)c(O)c2ccccc21	12.6µM*	nt	-22.4%
Cc1onc(-c2c(F)cccc2Cl)c1C(=O)NC1CC1	16.0%	nt	-3.1%
COC(=O)C1=C(C)N=C2SC(C#N)=C(N)N2C1c1ccc(OC)cc1 (configuration not stated)	-43.6%	-2.1%	-8.0%
Cc1nn(C)c(C(=O)NNC(=S)Nc2ccc(F)cc2)c1[N+](=O)[O-]	7.94µM*	2.0%	?
SMILES	RORg inh	Luc counter	VP16 counter
CCOC(=O)N1CCN(c2nc3ccccn3c(=O)c2C=O)CC1	13.9%	nt	2.0%
S=C(NCc1ccc(Cl)cc1Cl)Nc1ccccc1	7.08µM*	0.4%	6.31µM*
COc1ccc(/C=C2\SC(=S)N(CCC(=O)N3CCOCC3)C2=O)cc1	-21.9%	nt	-11.2%
CN1CCC[C@@H]1c1cccnc1.O=C(O)c1ccccc1O.O=C([OH2+])c1ccccc1O.O=C([OH2+])c1ccccc1O.O=C([OH2+])c1ccccc1O.[Mn]	nt	-4.9%[7.66 µM]	nt
NC(=O)SCC(=O)Nc1ccc(Cl)cc1	?	-7.1%	-22.6%
Cc1c(N=NC2=C(O)CC(C)(C)CC2=O)c(=O)n(-c2ccccc2)n1C	-1.4%	-1.2%	-2.9%
O=C(Cc1cccs1)Nc1nnc(SCc2ccc(Br)cc2)s1	-25.2%	1.3%	-12.1%
O=C(N/N=C/c1ccccc1[N+](=O)[O-])c1ccncc1	23.0%	nt	13.3%
CCN1C(=O)/C(=C/c2ccc(C)o2)N(C)C1=S	?	1.1%	12.6µM*
COc1ccc(S(=O)(=O)N(CCCN2CCCC2=O)Cc2cc3c(C)cc(C)cc3[nH]c2=O)cc1	30.7%	nt	2.3%
CN(C)/C=N/C(=S)Nc1ccc(Br)cc1F	?	-11.8%	12.6µM*
Cc1ccc(/C=N/Nc2nnc(Cc3ccccc3)c(=O)[nH]2)o1	?	-2.8%	-3.0%
C(=C\c1nc(N2CCCCCC2)c2ccccc2n1)/c1ccccc1	?	nt	-16.2%
COc1ccc(-n2nc(C(=O)NCC(=O)NCCC3=CCCCC3)c3ccccc3c2=O)c(OC)c1	7.3%	nt	4.4%
